Most compounds without a hit are left out; they make up all but 19% or so of the library.
HT1080-NT tox – kills 2HG-producing HT-1080-NT fibrosarcoma cells; HT-1080-NT fibrosarcoma viability, CellTiter-Glo ATP luminescence, 48 h; 360,000 tested, 1.6% active; Potency, µM (titrated, usually from 46.1 µM), most hits filed as cytotoxic; AID 686970;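 also: NT is the 2HG producing partner of a matched IDH1 knockdown line; nearly all actives have a fitted effect of over 55% in size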
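Viability by CellTiter-Glo luminescence after 48 h compound exposure at 37C of HT-1080-NT cells (750/well, RPMI, 5% FBS). % activity scaled between DMSO wells and medium-only wells, then curve-fitted and categorized by curve class.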
HT1080 IDH1KD tx – toxicity to HT-1080 IDH1 knockdown cells (counter line); Potency, µM (titrated, usually from 46.1 µM), usual class: cytotoxic; 360,000 tested, 2% active; HT-1080 IDH1 knockdown viability, ATP luminescence, 48 h
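Using the IDH1-knockdown HT-1080 line run in the same batch and compound series as the NT line, viability after 48 h at 37 °C was determined by CellTiter-Glo luminescence and expressed as % activity.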
IL1B secr inh – inflammasome signaling inhibition, IL-1 beta readout; THP-1 LPS/ATP IL-1B secretion, AlphaLISA, 16 h; active compounds read low; activity change, % at 57.5 µM; 360,000 tested, 4.7% active; AID 743279; in the data active = activity change below about -50%; inconclusive = mostly about -30% to -49%
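Secreted IL-1B measured by AlphaLISA bead assay after 16 h compound exposure of THP-1 cells; compounds (final up to 57.5 uM) added 1 h before LPS (250 ng/mL) and ATP (1.25 mM) stimulation; lower signal means less secretion.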
DT40 TDP1 CPT – growth inhibition of DT40 Tdp1-/-;hTDP1 cells with camptothecin (screen for TDP1 inhibitors); chicken DT40 Tdp1-/-;hTDP1 cells + 20 nM CPT, ATP luminescence, 48 h; Potency, µM (top dose mostly 46.2 µM), actives largely listed as inhibitors; 420,000 tested, 12% active; also: nearly all actives have a fitted effect of over 55% in size
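Chicken DT40 Tdp1-/- cells stably complemented with human TDP1 were seeded at 400 cells/well in medium containing 20 nM camptothecin, exposed to pin-transferred compounds, and grown at 37 °C for at least 48 hr. Viability was read as ATP luminescence.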
TDP1 cell noCPT – qHTS for Inhibitors of human tyrosyl-DNA phosphodiesterase 1 (TDP1): qHTS in cells in absence of CPT | Potency, µM (highest dose often 46.2 µM), most hits filed as inhibitors | 420,000 tested, 15% active | DT40 Tdp1-/- hTDP1 cells, no CPT, ATP luminescence, 48 h; also: nearly all actives have a fitted effect of over 55% in size
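A cellular qHTS used chicken DT40 cells lacking endogenous Tdp1 but carrying stably transfected human TDP1. Compounds were applied without camptothecin, and cell growth kinetics were judged by ATP-dependent luminescence after ≥48 hr.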
Of the large screens only hits and unclear results are named; the others gave an inactive call. Unless noted, calls follow the shape of the dose curve; as a rule, active = well fitted curve in the direction sought with a large enough effect; inconclusive = small, poorly fitted or top-dose-only effect, or another doubt; inactive = no such curve, though single readings can be large; an effect the other way counts as inactive or inconclusive.

CC(CCc1ccccc1)NC(=O)COC(=O)c1cc(NS(=O)(=O)c2ccc(Cl)c([N+](=O)[O-])c2)ccc1O (stereo not given)	HT1080-NT tox inconclusive, HT1080 IDH1KD tx inconclusive, IL1B secr inh -97.7, DT40 TDP1 CPT inconclusive, TDP1 cell noCPT inconclusive
COc1ccc(-c2[nH]ncc2N=Nc2cc(C)cc(C)c2)cc1	HT1080-NT tox 18µM, HT1080 IDH1KD tx 21µM, IL1B secr inh -92, DT40 TDP1 CPT 0.21µM, TDP1 cell noCPT 10µM
N#CCSc1nnc(COc2cccc3ccccc23)n1-c1cccc(Cl)c1	HT1080-NT tox inconclusive, HT1080 IDH1KD tx inconclusive, IL1B secr inh inconclusive, DT40 TDP1 CPT inconclusive, TDP1 cell noCPT 21µM
Clc1cccc(Cc2c(-c3cccc(Br)c3)nc3ccc(Cl)cn23)c1	HT1080-NT tox inconclusive, HT1080 IDH1KD tx inconclusive, DT40 TDP1 CPT inconclusive, TDP1 cell noCPT inconclusive
CC1(C)C(=O)OC(c2c(F)c(F)c(F)c(F)c2F)C2(CCCCC2)C1=O (stereo not given)	TDP1 cell noCPT inconclusive
Cc1ccc2c(c1)C(c1ccccc1)N(C(=O)c1ccc(Br)o1)CC(=O)N2 (stereo not given)	HT1080-NT tox inconclusive, DT40 TDP1 CPT 21µM, TDP1 cell noCPT 21µM
CCN(CC)C(=O)c1cccc(-c2csc(C(O)c3ccccc3)n2)c1 (stereo not given)	HT1080 IDH1KD tx inconclusive, DT40 TDP1 CPT inconclusive, TDP1 cell noCPT 23µM
CC(C)CCNC(=O)c1ccc2c(c1)NC(=O)C(CS(=O)(=O)Cc1cccc(Br)c1)N2 (stereo not given)	TDP1 cell noCPT inconclusive (no result: HT1080-NT tox, HT1080 IDH1KD tx, IL1B secr inh)
COc1ccc(C(=O)/C=C/C(=O)N(CC(=O)NCCC(C)C)Cc2cccs2)c(O)c1	IL1B secr inh -88, DT40 TDP1 CPT 1.8µM, TDP1 cell noCPT inconclusive
CC1(O)N(CCC(=O)Nc2cccc(F)c2)C(=O)OC12CCCCC2 (stereo not given)	none
CC(=O)Oc1c(/C=C(\C#N)C(N)=O)[nH]c2ccccc12	HT1080-NT tox inconclusive, DT40 TDP1 CPT 16µM, TDP1 cell noCPT inconclusive
O=C(c1ccc(F)cc1)N1CCC(C(=O)N(Cc2ccccc2)c2ccccc2)CC1	DT40 TDP1 CPT 23µM, TDP1 cell noCPT 18µM
CC(C)C[C@@H](CN1CCC[C@@H]1CN1C(=O)C(=O)NC[C@@H]1Cc1ccc(O)cc1)N1C[C@H](Cc2ccc(O)cc2)N(CC2CCCCCC2)C(=O)C1=O	none
COc1cc(C2CC(=O)Nc3n[nH]c(-c4ccccc4)c32)cc(OC)c1OC (stereo not given)	HT1080-NT tox inconclusive, HT1080 IDH1KD tx inconclusive, DT40 TDP1 CPT 8.2µM, TDP1 cell noCPT 15µM
COc1ccc(NC(=O)N2CCNC(=O)C2CC(=O)Nc2ccc(F)cc2)cc1 (stereo not given)	none
Cc1nc(SCC(=O)NCCc2ccccc2)nc(C)c1C	TDP1 cell noCPT inconclusive
O=C(NCc1ccco1)c1ccc2c(c1)N(Cc1ccccc1)CCS2	IL1B secr inh inconclusive
COc1ccc2c(CC(=O)OCC(=O)c3ccc(F)cc3)coc2c1	none
O=C(NCC(F)(F)F)c1cc2c(c(-c3cccc(-c4ccccc4F)c3)n1)[C@H](CCO)N(C(=O)CC1CC1)C2	HT1080-NT tox inconclusive, HT1080 IDH1KD tx inconclusive, DT40 TDP1 CPT 16µM, TDP1 cell noCPT 21µM
O=C(C1CCCCC1)N1C[C@@H](O)[C@H](n2cc(-c3ccc(F)cc3)nn2)C[C@@H]1c1ccccc1	HT1080-NT tox inconclusive, HT1080 IDH1KD tx inconclusive, DT40 TDP1 CPT inconclusive, TDP1 cell noCPT 15µM
Cc1ccccc1C(=O)NC(=S)NC1CCSC1=O (stereo not given)	none
COc1cc2c(cc1OC)CN(C(=O)c1ccc(S(=O)(=O)N3CCCCC3)cc1)CC2	DT40 TDP1 CPT 26µM, TDP1 cell noCPT 16µM
COc1cc(C2CC(=O)Nc3cc(C)c(C)cc32)cc(OC)c1OC (stereo not given)	HT1080-NT tox inconclusive, HT1080 IDH1KD tx inconclusive, DT40 TDP1 CPT 16µM, TDP1 cell noCPT 12µM
COc1ccc(/C=N/n2c(-c3ccccc3)n[nH]c2=S)cc1	DT40 TDP1 CPT inconclusive, TDP1 cell noCPT inconclusive
CC(C)CC(=O)Nc1ccccc1N1CCN(c2ccc(F)cc2)CC1	DT40 TDP1 CPT 18µM, TDP1 cell noCPT inconclusive
CC1(C)CCC(NC(=O)[C@@H](N)CCC(=O)O)CC1	none (no result: HT1080-NT tox, HT1080 IDH1KD tx, IL1B secr inh)
CC1(C(=O)Nc2cccc(C(F)(F)F)c2)Cc2c(-c3cccc(C(N)=O)c3)ccnc2O1 (stereo not given)	HT1080-NT tox inconclusive, HT1080 IDH1KD tx inconclusive, TDP1 cell noCPT 6.5µM
O=C(/C=C/c1cccs1)NNC(=O)c1ccccc1	none
COc1ccc(CNC(=O)C2Cc3c(-c4ccccc4Oc4ccccc4)ccnc3O2)cc1OC (stereo not given)	HT1080-NT tox inconclusive, DT40 TDP1 CPT 18.4µM, TDP1 cell noCPT 20.6µM
COc1cccc(N2CCN(C(=O)CN(C)S(=O)(=O)c3ccc4c(c3)CCC(=O)N4)CC2)c1	DT40 TDP1 CPT 29.1µM, TDP1 cell noCPT 18.4µM
O=C(CCC(=O)Nc1cccc(Cl)c1)N/N=C/c1cc([N+](=O)[O-])ccc1O	HT1080-NT tox inconclusive, DT40 TDP1 CPT inconclusive, TDP1 cell noCPT inconclusive
Cc1cc(C)c2c(=N)c3ccccc3n(CCCCCCCCn3c4ccccc4c(=N)c4c(C)cc(C)nc43)c2n1	HT1080 IDH1KD tx inconclusive, IL1B secr inh -52, DT40 TDP1 CPT 10µM, TDP1 cell noCPT inconclusive
CC1(C2CC2)NC(=O)N(CC(=O)Nc2ccccc2C#N)C1=O (stereo not given)	none
O=C(c1ccccc1)N1CCCC(C(=O)N2CCN(c3ccccc3)CC2)C1 (stereo not given)	DT40 TDP1 CPT inconclusive, TDP1 cell noCPT inconclusive
COc1cccc(/C=N/n2c(N)nc3ccccc32)c1OC	HT1080-NT tox inconclusive, HT1080 IDH1KD tx inconclusive, IL1B secr inh -68
COc1ccc(OC)c(N(CC(=O)N2CCCC2)S(C)(=O)=O)c1	none
Cc1cccc(Cn2c(=O)n(CC3CCC(C(=O)NC(C)C)CC3)c(=O)c3sccc32)c1 (stereo not given)	none (no result: HT1080-NT tox, HT1080 IDH1KD tx, IL1B secr inh)
CN(C)c1ccc(CN(CC2CCCO2)C(=O)c2ccc(Br)cc2)cc1 (stereo not given)	DT40 TDP1 CPT inconclusive (no result: HT1080-NT tox, HT1080 IDH1KD tx, IL1B secr inh)
CCCCNC(=O)C(NC(=O)c1ccc2ccccc2c1)C(=O)c1ccccc1 (stereo not given)	HT1080 IDH1KD tx inconclusive, DT40 TDP1 CPT inconclusive
O=C(CN1CCN(Cc2ccc(F)cc2)CC1)Nc1nc2ccccc2s1	TDP1 cell noCPT 26µM
COc1ccc(C(C(=O)NC2CCCC2)N(Cc2ccco2)C(=O)c2snc(C(N)=O)c2N)cc1OC (stereo not given)	IL1B secr inh -59, DT40 TDP1 CPT inconclusive
CC(NC(=O)COC(=O)/C=C/c1ccco1)c1ccccc1 (stereo not given)	none
COc1cccc(N2CCN(C(=O)CCCCCNc3nc(=S)[nH]c4ccccc34)CC2)c1	HT1080 IDH1KD tx inconclusive, IL1B secr inh -175, DT40 TDP1 CPT 4.6µM, TDP1 cell noCPT 9.2µM
Cc1cccc(C(=O)NC(=S)NNC(=O)c2cccs2)c1	HT1080 IDH1KD tx inconclusive, TDP1 cell noCPT inconclusive
Nc1ccc(SC(F)(F)F)cc1C(=O)c1ccccc1	IL1B secr inh -102.7, DT40 TDP1 CPT inconclusive, TDP1 cell noCPT inconclusive
CCOC(=O)C1CCN(C(=O)c2cccc(N3C(=O)NC4CC3(C)Oc3ccc(C)cc34)c2)CC1 (stereo not given)	DT40 TDP1 CPT inconclusive
CCc1ccc(C(=O)COC(=O)C(Cc2c[nH]c3ccccc23)NC(=O)c2ccc(Br)cc2)cc1 (stereo not given)	none (no result: HT1080-NT tox, HT1080 IDH1KD tx, IL1B secr inh)
Cc1nc2nc(C)c(CCC(=O)N3CCN(c4ccccn4)CC3)c(C)n2n1	none
O=C(Nc1ccc(N2CCOCC2)c(Cl)c1)c1cccnc1	none
C=CCOc1ccc(/C=C/C(=O)Nc2ccc(C(=O)NC)cc2)cc1	TDP1 cell noCPT inconclusive
O=C(Nc1ccc(Cl)cc1)OCc1cn(-c2ccccc2)nn1	none
Cc1csc(NC(=O)CSc2nnc3c4ccccc4nc(C(C)(C)C)n23)n1	HT1080-NT tox 5µM, HT1080 IDH1KD tx 6.3µM, DT40 TDP1 CPT 4.6µM, TDP1 cell noCPT 5.8µM

From PubChem BioAssay
